Measurements taken from PMC4336329 (PLoS ONE, 2015).
The whole screen tested about 310,000 compounds, of which about 14,000 (4.5%) showed an effect of 50% or more. Effects have a minus sign here. The entries come from a sample that favours strong results as a whole.

Target: human ether-à-go-go-related gene (hERG) potassium channel (human, UniProt Q12809)
Experiment: primary screen, population patch clamp on CHO cells stably expressing hERG; higher = less effect of the substance
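Further: peak tail current of the secondary pulse compared with the same well before compound.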

Chain of human ether-à-go-go-related gene (hERG) potassium channel (Q12809 whole entry, looked up): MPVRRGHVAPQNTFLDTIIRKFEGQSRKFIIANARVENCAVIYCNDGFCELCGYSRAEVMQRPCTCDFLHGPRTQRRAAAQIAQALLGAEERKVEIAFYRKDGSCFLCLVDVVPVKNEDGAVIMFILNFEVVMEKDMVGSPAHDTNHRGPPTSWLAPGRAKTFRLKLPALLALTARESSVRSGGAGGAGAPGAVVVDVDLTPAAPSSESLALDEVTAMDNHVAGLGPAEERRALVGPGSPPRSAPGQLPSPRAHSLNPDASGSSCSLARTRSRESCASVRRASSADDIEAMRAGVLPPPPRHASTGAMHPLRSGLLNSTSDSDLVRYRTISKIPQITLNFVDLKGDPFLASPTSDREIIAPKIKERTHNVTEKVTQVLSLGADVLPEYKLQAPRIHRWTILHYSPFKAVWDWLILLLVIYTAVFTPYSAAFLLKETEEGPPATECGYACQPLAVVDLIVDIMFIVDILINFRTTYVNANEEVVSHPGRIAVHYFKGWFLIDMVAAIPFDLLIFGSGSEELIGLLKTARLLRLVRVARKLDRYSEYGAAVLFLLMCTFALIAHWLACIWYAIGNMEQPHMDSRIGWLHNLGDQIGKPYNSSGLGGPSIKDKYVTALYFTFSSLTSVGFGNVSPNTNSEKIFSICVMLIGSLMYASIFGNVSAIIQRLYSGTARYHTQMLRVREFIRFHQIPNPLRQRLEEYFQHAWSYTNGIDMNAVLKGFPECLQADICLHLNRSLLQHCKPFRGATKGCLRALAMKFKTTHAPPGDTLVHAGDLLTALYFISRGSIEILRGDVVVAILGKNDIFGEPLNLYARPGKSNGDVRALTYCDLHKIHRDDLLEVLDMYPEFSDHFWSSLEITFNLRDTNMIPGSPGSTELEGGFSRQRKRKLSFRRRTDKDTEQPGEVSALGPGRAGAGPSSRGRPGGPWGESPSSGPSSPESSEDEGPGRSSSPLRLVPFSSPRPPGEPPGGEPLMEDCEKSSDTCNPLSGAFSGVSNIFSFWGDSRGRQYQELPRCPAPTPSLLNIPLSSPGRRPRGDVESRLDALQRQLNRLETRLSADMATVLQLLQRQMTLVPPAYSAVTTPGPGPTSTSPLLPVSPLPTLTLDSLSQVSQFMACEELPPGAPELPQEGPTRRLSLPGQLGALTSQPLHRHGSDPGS

Row | SMILES | hERG current change (%, negative = inhibition) at 10uM
1 | CC(O)(CS(=O)(=O)Cc1ccccc1)C(=O)Nc1cccc(C(F)(F)F)c1 (stereo not shown) | 1.72%
2 | Cc1ccc(C)c(NS(=O)(=O)c2cc(C(=O)N3CCc4ccccc4C3)ccc2Cl)c1 | 8.24%
3 | O=C(CN1CCN(S(=O)(=O)c2ccc(Br)cc2)CC1)Nc1ccccc1C(=O)c1ccccc1 | 1.26%
4 | Cc1cc2cccc(C)c2nc1SCC(=O)NNC(=O)c1ccco1 | 3.66%
5 | CC(=O)c1ccc(N2CCN(C(=O)Nc3ccc(C(C)C)cc3)CC2)cc1 | -63.7%
6 | COc1ccc(Nc2nnc(-c3ccc(C(N)=O)cc3)c3ccccc23)cc1 | -33.9%
7 | Cc1ccccc1-c1cc(C(=O)N2CCCC2)c2ccccc2n1 | -47.9%
8 | CCN(CC)CC(=O)N1CCCC(C(=O)c2ccccc2OC)C1 (stereo not shown) | -10.3%
9 | COc1ccc(S(=O)(=O)N2CCCCCC2)cc1NC(=O)CN1C(=O)NC(C)(c2ccc(C)cc2)C1=O (stereo not shown) | -12.8%
10 | Cn1c2c(c(=O)[nH]c1=O)C(c1ccc(O)cc1)C1=C(N2)c2ccccc2C1=O (stereo not shown) | -5.73%
11 | COc1ccc(CN2CCN(C(=O)c3ccco3)CC2)cc1OCc1ccccc1 | -51.2%
12 | O=C(Nc1ncccc1O)c1ccc(Cl)c(S(=O)(=O)N2CCCCCC2)c1 | -61%
13 | O=C(Nc1cccc([N+](=O)[O-])c1)c1ccccc1 | 7.97%
14 | O=C(CN1CCN(C(=O)c2cccc(F)c2)CC1)Nc1ccccc1F | -70.1%
15 | Cc1ccc(-c2cccc(OC(=O)c3ccccc3F)c2)cc1 | 5.02%
16 | COc1ccc(-c2cc(C3CCN(c4ncccc4[N+](=O)[O-])CC3)[nH]n2)cc1 | -5.85%
17 | O=C(NCCCN1CCOCC1)c1onc(CSc2ccncc2)c1C(=O)NCCCN1CCOCC1 | -5.25%
18 | O=C(/C=C/c1ccc(Cl)cc1)N1CCN(c2ccc([N+](=O)[O-])c(N3CCOCC3)c2)CC1 | -72.4%
19 | Cc1ccc(-c2c[n+](CC(=O)Nc3c(C)cccc3C)c3n2CCC3)cc1.[Cl-] | 14.1%
20 | COC(=O)c1sc2ccccc2c1NC(=O)c1ccc(S(=O)(=O)N2CCCCC2)cc1 | 11.2%
21 | COc1ccc(/C=N/Nc2ccccn2)c(OC)c1OC | 3.27%
22 | CCC1Sc2ccc(S(=O)(=O)CCC(=O)Nc3ccc(NC(C)=O)cc3)cc2NC1=O (stereo not shown) | 19%
23 | O=[N+]([O-])c1ccc(N2CCN(C(=S)Nc3ccc(F)cc3F)CC2)cc1 | -18.5%
24 | COC(=O)C1CCN(C(=O)COc2ccc(N(C)S(=O)(=O)c3ccc(C)cc3)cc2)CC1 | -33.8%
25 | CC(c1ccccc1)N1CC(C(=O)N2CCN(c3ccccc3)CC2)CC1=O (stereo not shown) | -27.2%
26 | Cl.OC(CN1CCCCC1)CN(c1ccccc1)c1ccccc1 (stereo not shown) | -63.2%
27 | O=C(c1sc2cc(Cl)ccc2c1Cl)N1CCN(CCc2ccccn2)CC1 | -69.6%
28 | Cc1c(C)c2ccc(OCC(=O)NCCN3CCOCC3)c(C)c2oc1=O | 1.61%

Row | SMILES | hERG current change (%, negative = inhibition) at 10uM
29 | CCn1cc(CN2CCC(n3nccc3NC(=O)CCCc3ccccc3)CC2)c(C)n1 | -28.4%
30 | N#CC1=C(N)N(c2ccccc2)C(c2cccc([N+](=O)[O-])c2)C1(C#N)C#N (stereo not shown) | -29.6%
31 | CCOC(=O)Cn1ncc2c(=O)oc3ccccc3c21 | -0.743%
32 | CC(=O)c1c(C)[nH]c(C(=O)N2c3ccccc3CC2C)c1C (stereo not shown) | 5.33%
33 | Cc1ccccc1CN1C[C@@H]2C[C@@H](c3cn[nH]c3-c3ccccc3)N3CCC[C@@]23C1=O | -5.95%
34 | Cc1cc(C)c(C)c(S(=O)(=O)NCc2ccc(C(=O)N3CCN(C)CC3)cc2)c1C | -4.7%
35 | Cc1ccc(SCC(=O)OCC(=O)NC2CCCCCCC2)cc1 | -4.33%
36 | O=C(NCCN1CCN(C(=O)c2cccs2)CC1)c1cccs1 | -35.8%
37 | O=[N+]([O-])c1ccccc1Sc1nccn1Cc1ccccc1 | -21.6%
38 | O=C(CCc1ccccc1)Nc1ccccc1 | -2.56%
39 | COc1ccc(C2CN(C)CC2C(=O)c2ccc(F)cc2)cc1Cl (stereo not shown) | -78.7%
40 | c1ccc(-c2nn3c(Cn4nnc5ccccc54)nnc3s2)nc1 | -14.4%
41 | O=C(Cn1nnc(-c2ccncc2)n1)N1CCc2ccccc21 | 15.2%
42 | COc1ccc(Cn2nnnc2C(c2ccc(C)cc2)N2CCN(C3CCCC3)CC2)cc1.Cl (stereo not shown) | -63.8%
43 | O=C(N1CCOCC1)N1CCC(n2nnc3cc(F)ccc32)CC1 | -7.65%
44 | O=C(NCCC(=O)N1CCN(C(=O)c2ccco2)CC1)c1ccc(Br)cc1 | -28.6%
45 | COc1cc(CN2CCN(c3ccccc3F)CC2)c([N+](=O)[O-])cc1OC | -27.4%
46 | CCN1CCN(c2ccc(S(=O)(=O)N3CCCCC3)cc2NC(=O)/C=C/c2ccc(F)cc2)CC1 | -48.1%
47 | O=[N+]([O-])c1ccc(N2CCCCC2)cc1N1CCOCC1 | -11.3%
48 | COc1ccc(C(=O)OCn2nnc3ccccc3c2=O)cc1 | -10.4%
49 | C/C=C(\C)CN1CCC(n2nccc2NC(=O)CCCc2ccccc2)CC1 | -62.9%
50 | COc1ccc(NC(=O)CN(C)C(=O)C2CC(=O)N(Cc3ccc(C)cc3)C2)cc1 (stereo not shown) | 4.41%
51 | C=CCSc1n[nH]c(-c2ccc(OCCCC)cc2)n1 | -7.32%
52 | Cc1cc2c(cc1C)-c1nnnn1C(C)(C)C2 | 15.2%
53 | CC(C)(C)OC(=O)N1CCC(c2c(C(=O)N3CCN(C(=O)c4ccco4)CC3)cnn2-c2ccc(F)cc2F)CC1 | -19.6%
54 | CCOC(=O)C(C(=O)OCC)C(C)(C)/C(C)=N\Nc1ccc([N+](=O)[O-])cc1[N+](=O)[O-] | -40.8%
55 | COc1cc(Cl)c(S(=O)(=O)NCCCn2ccnc2)cc1Cl | 3.34%
